Measured values taken from PubChem BioAssay (EPA / NIEHS).
Records with an inconclusive call do not appear. Active and inactive are the calls of the source. Rule for the calls: active = hit-call score of the fitted dose curve at least 0.9, where 1 is the maximum; inconclusive = response in the unintended direction; inactive = score below 0.9.

Assay: Tanguay_ZF_120hpf_TR_legacy: (Legacy) Oregon State University Tanguay Lab 120 Hour Post-fertilization zebrafish Assay for Touch Response (AID 2283667)
Method: Tanguay_ZF_120hpf_legacy is a whole embryo, multiplexed endpoint assay using zebrafish larvae exposed for 120 hours post fertilization on a 96-well plate.Tanguay_ZF_120hpf_TR_legacy is one of one assay component(s) measured or calculated from the Tanguay_ZF_120hpf_legacy assay. It is designed to make measurements of zebrafish development as detected with brightfield microscopy of developing zebrafish embryos.Data from the assay component Tanguay_ZF_120hpf_TR_legacy was analyzed into 1 assay endpoints. This assay endpoint, Tanguay_ZF_120hpf_TR_legacy, was analyzed in the positive analysis fitting direction relative to DMSO as the negative control and baseline of activity. Using a type of morphology reporter, gain-of-signal activity can be used to understand changes in developmentals as they relate to the whole embryo. To generalize the intended target to other relatable targets, this assay endpoint is annotated to the zebrafish development intended target family, where the subfamily is embryonic functional response.
Zebrafish husbandry: Tropical 5D wild-type adult zebrafish were housed in at an approximate density of 1000 per 100 gallon tank at the Sinnhuber Aquatic Research Laboratory, Oregon State University, Corvallis, OR. Each tank was kept at standard laboratory conditions of 28C on a 14-h light/10-h dark photoperiod in fish water consisting of reverse osmosis water supplemented with a commercially available salt (Instant Ocean). Spawning funnels were placed into the tanks the night prior, and embryos were collected and staged. […] Ten microliters of each row of dilution plate 2 was added to 2 exposure plates. The final DMSO concentration used was 0.64% (vol/vol). Thirty-two embryos were also exposed to 5uM trimethyltin chloride (positive control). Plates were sealed to prevent evaporation and foil covered to reduce light exposure and kept in a 28C incubator. Embryos were statically exposed until 120 hpf. At 24 hpf, embryos were assessed for photomotor response using a custom photomotor response analysis tool (PRAT) and for developmental toxicity endpoints (MO24: mortality at 24 hpf, DP: developmental progression, SM: spontaneous movement, and NC: notochord distortion). At 120 hpf, locomotor activity was measured using Viewpoint Zebralab and assessed for 18 endpoints. Zebrafish acquisition and analysis program (ZAAP), a custom program designed to inventory, acquire, and manage zebrafish data, was used to collect developmental endpoints as either present or absent (i.e., binary responses were recorded). If mortality occurred for an embryo (at either 24 or 120 hpf), the non-mortality endpoints were not measured.

| Structure (SMILES) | outcome |
| --- | --- |
| NC(=O)Cn1c(=O)cc(CCN2CCN(c3nccc4sccc34)CC2)c2ccc(F)cc21 | inactive |
| O=C(OCCCCCOC(=O)c1ccccc1)c1ccccc1 | inactive |
| NCCO | inactive |
| Cc1cc(NC(=O)C(=O)O)cc(C)c1Oc1ccc(O)c2c1CCC2 | inactive |
| Cc1ccc(C(C)C)c(O)c1 | inactive |
| OC[C@@H](O)[C@@H](O)[C@H](O)[C@H](O)CO | inactive |
| CCCCC(CC)COC(=O)CC(C(=O)OCC(CC)CCCC)S(=O)(=O)O (stereo not given) | inactive |
| Clc1cc(Cl)c(Cl)cc1Cl | inactive |
| CN1CCCC1=O | inactive |
| FC(F)(F)C(F)(F)C(F)(F)C(F)(F)C(F)(F)C(F)(F)CCI | inactive |
| Oc1ccc2c(c1)OC[C@@H](N1CCC(O)(c3ccc(F)cc3)CC1)[C@H]2O | inactive |
| CN1CCN(Cc2cc(-c3ccc4[nH]c(=O)oc4c3)co2)[C@@H](c2ccc(F)cc2)C1 | inactive |
| COc1cc(S(=O)(=O)O)c(C)cc1N=Nc1c(O)ccc2cc(S(=O)(=O)O)ccc12 | inactive |
| CNC(=O)[C@H]1O[C@@H](n2cnc3c(NCc4cc(Cl)ccc4OCc4cc(C)no4)ncnc32)[C@H](O)[C@@H]1N | inactive |
| Cc1cccc(Nc2cc(Cl)nc(SCC(=O)O)n2)c1C | inactive |
| C[C@]12C=CC(=O)C=C1CC[C@@H]1[C@@H]2C(=O)C[C@@]2(C)[C@H]1CC[C@]2(O)C(=O)CO | inactive |
| C=CCOC(=O)c1ccccc1C(=O)OCC=C | inactive |
| c1cc(-c2ccncc2)ccn1 | inactive |
| Cc1c(C(=O)O)c(O)cc2c1C(=O)c1c(O)c([C@@H]3O[C@H](CO)[C@@H](O)[C@H](O)[C@H]3O)c(O)c(O)c1C2=O | inactive |
| Cc1cc(=O)[nH]c(=S)[nH]1 | inactive |

| Structure (SMILES) | outcome |
| --- | --- |
| CC(=O)OC/C=C(\C)CCC=C(C)C | inactive |
| COCCOCCOC | inactive |
| O=c1c(O)c(-c2ccc(O)c(O)c2)oc2cc(O)cc(O)c12 | inactive |
| CCCCOC(=O)CCCCCCCCC(=O)OCCCC | inactive |
| CC(CO)OC(C)CO (stereo not given) (tested in a mixture with another compound) | inactive |
| CCCCCCCCCCCCCCCC | inactive |
| CCOc1ccc2c(c1)C(C)=CC(C)(C)N2 | inactive |
| O=C(O)CCCCC(=O)O | inactive |
| Cc1ccc(C)c(C)c1 | inactive |
| Cc1ccccc1Cl | inactive |
| NCC1(Cc2noc(=O)[nH]2)CCCCC1 | inactive |
| COc1cc(-c2nc(NC(=O)c3cc4cc(C)cc(C)c4n3CC(=O)O)sc2CCC2CCCCC2)c(OC)cc1Cl | inactive |
| Cc1oc(-c2ccccc2)nc1CCOc1cccc2c1ccn2CCC(=O)O | inactive |
| C[Si]1(C)O[Si](C)(C)O[Si](C)(C)O[Si](C)(C)O1 | inactive |
| CCCc1cc(=O)[nH]c(=S)[nH]1 | inactive |
| Cc1ccc(C)c(O)c1C | inactive |
| CCCCCCCCCCCCCCCCCC(=O)O | inactive |
| CCOC(=O)C(C)(C)Oc1ccc(Cl)cc1 | inactive |
| CC(C)c1ccc(C(=O)N=C(N)N)cc1S(C)(=O)=O | inactive |
| Cc1ccc2ncccc2c1 | inactive |
